Experiment [1] can be described thus: PERK-eIF2a-CHOP pathway stimulators, retested – cell-based, CHO-CHOP luciferase reporter, single concentration, confirmation (AID 463112; in the data active = activation above about 33%;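 note: 0% = DMSO wells and 100% = tunicamycin 10 µg/mL wells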). The note with it: CHO-CHOP cells, CHOP-luciferase reporter luminescence; at 10 µM; stronger effect = higher value; percent of tunicamycin response, DMSO as zero.
A short description of experiment [2]: lowers stimulated NF-kB luciferase signal in Jurkat – cell-based, luminescence, single concentration, T-cell NF-kB inhibitor project, confirmation (AID 435020).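 Note: plate controls were PMA/ionomycin stimulated DMSO wells for no effect and unstimulated DMSO wells for full effect.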 The note with it: PMA/ionomycin-induced, 16 h, at 4 µM, stronger effect = higher value.
Experiment [3] deals with Protein Mdm4 (Homo sapiens) + E3 ubiquitin-protein ligase Mdm2 (Homo sapiens) (UniProt O15151+Q00987). Nature of the experiment: human Mdm2/MdmX binding disruption – cell-based, luminescence, single concentration, set 2, confirmation (AID 504601;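 active = mean inhibition of the luminescence signal across two replicates at or above 26 percent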). The note with it: SaOS-2 split-luciferase Mdm2/MdmX complementation, at 8 µM, stronger effect = higher value.
Experiment [4] can be described thus: inhibition of PEG-3 promoter luciferase signal – cell-based, HeLa, luciferase reporter, single concentration, confirmation (AID 602417;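 active = at 20 µM dose, 40% or more inhibition averaged across four replicates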). The note with it: HeLa PEG-Prom luciferase reporter, luminescence, overnight; at 20 µM; stronger effect = higher value. Background: A reporter such as luciferase makes a cellular process visible.
Experiment [5] has as its target PEG-3 (UniProt Q6IN02). Nature of the experiment: inhibition of PEG-3 promoter-driven reporter – cell-based, HeLa, luciferase, CREF/GAPDH counter-screen panel, dose response (AID 624167). The note with it: CREF/GAPDH counter-screens; HeLa PEG-Prom luciferase reporter, overnight, run 1, dose range 1, at 100 µM (top of the series) unless noted. Background: The purpose of a counterscreen is to sort out artefacts and off-target activity.

Experiment [6] deals with PEG-3 (UniProt Q6IN02). The experiment is described as above. The note with it: CREF/GAPDH counter-screens; HeLa PEG-Prom luciferase reporter, overnight, run 2, dose range 1, at 100 µM (top of the series) unless noted.
Experiment [7] relates to Rat fibroblasts (CREF). Described as above. The note with it: CREF/GAPDH counter-screens; run 1, dose range 1, at 100 µM (top of the series).
For experiment [8], the system named is Rat fibroblasts (CREF). Described as above. The note with it: CREF/GAPDH counter-screens; run 2, dose range 1, at 100 µM (top of the series).
Experiment [9] concerns the target Sentrin-specific protease 8 (Homo sapiens) (UniProt Q96LD8). The experiment is described as follows: human SENP8 peptidase blockers, hit retest – biochemical, luminescence, single concentration, confirmation (AID 488912;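 active = mean inhibition across replicates above about 50%, limit read from the data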). The note with it: Recombinant SENP8, Z-RLRGG-aminoluciferin luminescence, 60 min; at 12.5 µM; stronger effect = higher value.
Experiment [10] deals with Sentrin-specific protease 6 (Homo sapiens) (UniProt Q9GZR1). Nature of the experiment: inhibition of human SENP6 catalytic domain – biochemical, luminescence, single concentration, confirmation (AID 488915;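 active = mean inhibition above about 50% in the one-dose retest, limit read from the data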). The note with it: recombinant SENP6, Z-RLRGG-aminoluciferin luminescence; at 12.5 µM; stronger effect = higher value.
In experiment [11] the target is Sentrin-specific protease 7 (Homo sapiens) (UniProt Q9BQF6). The experiment is described as follows: human SENP7 peptidase blockers, hit retest – biochemical, luminescence, single concentration, confirmation (AID 488917;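 active = mean inhibition above about 50% in the one-dose retest, limit read from the data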). The note with it: recombinant SENP7, Z-RLRGG-aminoluciferin luminescence, 40 min; at 12.5 µM; stronger effect = higher value.
For experiment [12], the target named is Caspase-3 (Homo sapiens) (UniProt P42574). Nature of the experiment: human caspase-3 activity blockade, out-of-family – biochemical, single concentration, selectivity assay for SENP inhibitor project, confirmation (AID 488918;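 active = mean inhibition above about 50%, limit read from the data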;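 note: plate controls were enzyme with DMSO for no effect and wells without caspase-3 for full effect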). The note with it: purified caspase-3, Z-DEVD-aminoluciferin luminescence, 60 min; at 12.5 µM; stronger effect = higher value.
Experiment [13] in a line: Ultra-Glo luciferase signal interference – biochemical, single concentration, SENP8 reaction pre-completed, artefact control for SENP inhibitor project, confirmation (AID 488919;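 active = mean inhibition above about 50% when retested at one dose, limit read from the data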;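 note: plate controls were DMSO wells with completed reaction for no effect and substrate without enzyme for full effect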). The note with it: Pre-incubated SENP8/Z-RLRGG-aminoluciferin, luciferase luminescence interference; at 12.5 µM; stronger effect = higher value.
Experiment [14] can be described thus: apoptosome-driven caspase-3 activation blockers – biochemical, fluorescence, DEVD-Rh110, 20 µM, confirmation (AID 504614;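 active = mean inhibition of at least 40% at 20 µM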;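 note: plate controls were DMSO wells for no effect and DEVD-CHO caspase inhibitor control wells for full effect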). The note with it: reconstituted apoptosome, caspase-3 DEVD-Rh110 fluorescence; at 20 µM; stronger effect = higher value.
Experiment [15] can be described thus: detection-step artefacts after completed caspase reaction – biochemical, fluorescence, Rh110, 20 µM, artefact control for Apaf-1 inhibitor project, confirmation (AID 504615;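 active = signal rise of 40% or more at 20 µM, treated as a fluorescence artifact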). The note with it: quenched caspase reaction, at 20 µM, stronger effect = higher value.
Experiment [16] can be described thus: Brca1-Bard1 BiLC signal decrease – luminescence, single concentration, counter-screen for Mdm2/MdmX interaction inhibitor project, confirmation (AID 504668; call rule not given here). The note with it: Brca1/Bard1 bimolecular luciferase complementation counterscreen, at 8 µM, stronger effect = higher value.
Experiment [17] is described as follows: HIF-2a driven luciferase blockers, single dose – luminescence, 786-0 RCC cells, confirmation (AID 651580;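 active = mean inhibition across four replicates of at least 40 percent at the single tested concentration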). The note with it: HIF-2a luciferase reporter luminescence, overnight, at 18.8 µM, stronger effect = higher value.
Experiment [18] is described as follows: HIF-1a luciferase reporter signal reduction – MiaPaCa-2 cells, single concentration, counter-screen for HIF-2a inhibitor project, confirmation (AID 651589;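 active = mean inhibition of the reporter signal across four replicates at the single tested dose of 50% or more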). The note with it: MiaPaCa-2 HIF-1a luciferase reporter, desferoxamine, overnight; at 18.8 µM; stronger effect = higher value.
Experiment [19] has as its target Carboxy-terminal domain RNA polymerase II polypeptide A small phosphatase 1 (Homo sapiens) (UniProt Q9GZU7). The experiment is described as follows: SCP1 melting temperature change from compounds – biophysical, differential scanning fluorimetry, orthogonal assay for Scp-1 inhibitor project, confirmation (AID 540329;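 active = substances whose mean melting-temperature shift, as a percentage of the reference inhibitor's shift, reaches about 5.3%, limit read from the data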;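 note: 0% = Tm of DMSO wells and 100% = Tm with sodium orthovanadate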). The note with it: Recombinant SCP1, Sypro Orange thermal shift Tm; at 40 µM; stronger effect = higher value.

The structures appear in SMILES notation. This is one part of the list. Activity calls are given as the source filed them.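 Rule for the calls, unless noted: active = inhibition reaching about 45% at 4 µM in either replicate (limit read from the data); inactive = the rest.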

This note sets out measurements from PubChem BioAssay.

Sequence of PEG-3 (Q6IN02 whole entry, looked up): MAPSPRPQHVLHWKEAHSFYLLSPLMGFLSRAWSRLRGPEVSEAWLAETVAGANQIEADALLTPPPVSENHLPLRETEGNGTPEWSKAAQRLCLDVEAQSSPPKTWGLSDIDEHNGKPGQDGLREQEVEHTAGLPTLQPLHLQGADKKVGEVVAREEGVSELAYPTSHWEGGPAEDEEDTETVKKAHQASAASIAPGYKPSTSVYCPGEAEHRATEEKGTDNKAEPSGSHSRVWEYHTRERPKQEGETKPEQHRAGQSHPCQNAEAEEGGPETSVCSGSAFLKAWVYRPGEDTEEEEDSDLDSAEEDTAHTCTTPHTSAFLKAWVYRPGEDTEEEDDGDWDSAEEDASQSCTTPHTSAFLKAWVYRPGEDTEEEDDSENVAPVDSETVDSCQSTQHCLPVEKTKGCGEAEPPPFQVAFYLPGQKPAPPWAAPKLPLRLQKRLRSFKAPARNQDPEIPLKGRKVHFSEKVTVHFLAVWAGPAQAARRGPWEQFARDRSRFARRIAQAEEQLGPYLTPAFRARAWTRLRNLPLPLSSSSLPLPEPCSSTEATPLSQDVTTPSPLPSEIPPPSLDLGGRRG
Sequence of Sentrin-specific protease 8 (Homo sapiens) (Q96LD8 whole entry, looked up, the tested form may be a part): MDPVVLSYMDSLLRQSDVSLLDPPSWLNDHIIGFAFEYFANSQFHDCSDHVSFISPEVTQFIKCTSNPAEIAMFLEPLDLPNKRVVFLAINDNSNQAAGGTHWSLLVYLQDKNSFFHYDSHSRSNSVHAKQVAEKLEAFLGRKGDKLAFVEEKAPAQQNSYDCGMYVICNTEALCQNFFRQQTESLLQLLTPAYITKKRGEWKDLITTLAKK
Sequence of Sentrin-specific protease 6 (Homo sapiens) (Q9GZR1 628-1112 limits assumed): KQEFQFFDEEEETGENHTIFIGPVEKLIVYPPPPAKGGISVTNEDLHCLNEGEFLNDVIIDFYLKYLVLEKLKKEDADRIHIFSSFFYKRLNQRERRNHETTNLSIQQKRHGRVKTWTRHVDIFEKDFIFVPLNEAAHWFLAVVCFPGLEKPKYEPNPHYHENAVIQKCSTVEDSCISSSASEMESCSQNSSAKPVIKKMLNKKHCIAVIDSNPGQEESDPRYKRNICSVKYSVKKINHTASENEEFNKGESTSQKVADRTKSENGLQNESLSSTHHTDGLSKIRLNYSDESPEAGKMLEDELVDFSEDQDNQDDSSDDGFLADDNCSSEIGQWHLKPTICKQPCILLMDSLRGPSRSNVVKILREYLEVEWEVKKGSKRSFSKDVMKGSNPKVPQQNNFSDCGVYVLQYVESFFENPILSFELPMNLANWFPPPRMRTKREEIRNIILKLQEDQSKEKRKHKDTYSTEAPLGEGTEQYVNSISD
Sequence of Protein Mdm4 (Homo sapiens) + E3 ubiquitin-protein ligase Mdm2 (Homo sapiens) (O15151 whole entry, looked up): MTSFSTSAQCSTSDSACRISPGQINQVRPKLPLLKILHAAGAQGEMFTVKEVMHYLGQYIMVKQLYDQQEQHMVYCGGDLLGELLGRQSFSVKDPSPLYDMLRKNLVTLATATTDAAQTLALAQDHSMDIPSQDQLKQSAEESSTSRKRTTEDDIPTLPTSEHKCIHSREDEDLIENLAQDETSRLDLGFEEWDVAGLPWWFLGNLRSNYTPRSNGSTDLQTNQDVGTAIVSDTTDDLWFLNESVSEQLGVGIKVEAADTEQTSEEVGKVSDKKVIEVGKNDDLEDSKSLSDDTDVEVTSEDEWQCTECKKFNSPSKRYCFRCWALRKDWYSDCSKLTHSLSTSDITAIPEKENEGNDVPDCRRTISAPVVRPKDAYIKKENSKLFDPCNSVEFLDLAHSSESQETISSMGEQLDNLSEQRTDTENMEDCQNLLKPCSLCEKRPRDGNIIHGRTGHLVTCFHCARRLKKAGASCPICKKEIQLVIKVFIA
Sequence of Protein Mdm4 (Homo sapiens) + E3 ubiquitin-protein ligase Mdm2 (Homo sapiens) (Q00987 whole entry, looked up): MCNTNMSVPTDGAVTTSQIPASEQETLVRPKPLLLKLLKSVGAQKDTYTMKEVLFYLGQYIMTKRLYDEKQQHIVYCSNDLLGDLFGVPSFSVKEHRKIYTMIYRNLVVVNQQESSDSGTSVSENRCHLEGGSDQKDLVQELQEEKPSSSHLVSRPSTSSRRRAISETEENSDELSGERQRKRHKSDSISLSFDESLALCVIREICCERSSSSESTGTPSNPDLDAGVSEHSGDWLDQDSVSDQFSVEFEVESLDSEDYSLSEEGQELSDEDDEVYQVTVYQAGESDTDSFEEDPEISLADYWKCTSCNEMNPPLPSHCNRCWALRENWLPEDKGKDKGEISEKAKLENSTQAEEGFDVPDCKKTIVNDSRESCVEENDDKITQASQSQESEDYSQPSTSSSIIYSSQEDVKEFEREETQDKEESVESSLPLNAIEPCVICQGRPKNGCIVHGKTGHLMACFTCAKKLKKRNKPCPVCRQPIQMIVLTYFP
Sequence of Sentrin-specific protease 7 (Homo sapiens) (Q9BQF6 706-1050 limits assumed): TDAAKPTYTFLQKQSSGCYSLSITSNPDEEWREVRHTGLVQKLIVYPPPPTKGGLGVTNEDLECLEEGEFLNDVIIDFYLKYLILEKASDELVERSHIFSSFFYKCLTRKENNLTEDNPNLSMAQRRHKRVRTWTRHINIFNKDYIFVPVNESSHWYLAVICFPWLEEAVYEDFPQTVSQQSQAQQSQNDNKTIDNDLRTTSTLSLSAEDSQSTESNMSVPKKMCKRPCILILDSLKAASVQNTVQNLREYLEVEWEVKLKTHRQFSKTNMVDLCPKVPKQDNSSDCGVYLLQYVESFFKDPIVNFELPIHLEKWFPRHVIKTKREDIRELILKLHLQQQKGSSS
Sequence of Caspase-3 (Homo sapiens) (P42574 28-227 limits assumed): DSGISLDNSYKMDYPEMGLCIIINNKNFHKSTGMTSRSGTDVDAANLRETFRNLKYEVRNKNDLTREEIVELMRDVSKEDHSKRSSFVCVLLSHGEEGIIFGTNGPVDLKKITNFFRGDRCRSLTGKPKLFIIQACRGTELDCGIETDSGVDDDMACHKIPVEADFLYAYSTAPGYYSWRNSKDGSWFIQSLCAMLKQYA
Sequence of Carboxy-terminal domain RNA polymerase II polypeptide A small phosphatase 1 (Homo sapiens) (Q9GZU7 76-261 limits assumed): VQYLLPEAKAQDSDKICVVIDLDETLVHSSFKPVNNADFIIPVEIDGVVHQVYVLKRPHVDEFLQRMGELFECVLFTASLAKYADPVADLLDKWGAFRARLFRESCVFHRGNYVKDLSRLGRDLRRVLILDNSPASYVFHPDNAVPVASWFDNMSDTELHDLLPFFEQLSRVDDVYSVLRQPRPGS

As to `O=C1Nc2ccc(Br)cc2/C1=N/N=C/C1=C(N2CCOCC2)C(=C\c2ccccc2)/CC1`, in [1], the activation is 53.4% (active).

For `Cc1cc(N/N=C\c2ccc(Br)cc2)nc(-n2nc(C)cc2C)n1`, in [1], the activation is 12.3% (inactive).

Turning to `OCCCNc1nccc(-c2cc(Nc3cccc(Cl)c3)ncn2)n1`, the inhibition (in general, the relative decrease from the control value, in per cent) in experiment [2] was 97% (active); in experiment [3], 102% (active); in experiment [4], 97.6% (active); in experiment [5], 94%; in experiment [6] it was 97.4%; in [7], 14.7%. In addition, in [8], the inhibition was 62.3%.

Turning to `CCOc1ccc(N2C(=O)CC(N(O)c3ccccc3)C2=O)cc1` (configuration not stated), the activation in experiment [1] was 186% (active).

As to `Cn1c(-c2ccc(C(=O)c3ccccc3)s2)nc2ccccc21`, the inhibition in experiment [2] is -108% (inactive); in experiment [9] it was 0% (inactive); in experiment [10], 11.3% (inactive); in [11] it was 17.8% (inactive); in [12] it was 23% (inactive); in experiment [13], 8.8% (inactive).

Take `Cc1c(C(=O)Nc2ccccn2)oc2ccc(Br)cc12`: the inhibition in [2] is -77.2% (inactive); in [9], 14.3% (inactive); in [10], 18.5% (inactive); in [11], 27.6% (inactive); in experiment [12], 22.7% (inactive); in experiment [13] it was 17.1% (inactive).

Regarding `O=C(Nc1ccc2c(c1)CCC2)c1ccc(Br)s1`, the inhibition in experiment [2] is -177% (inactive); in [9], 44.7% (inactive); in experiment [10] it was 70.8% (active); in experiment [11], 73.3% (active); in experiment [12], 47% (inactive); in experiment [13], 24.2% (inactive).

For the molecule `O=c1oc2ccccc2cc1-c1cn(-c2ccccc2)c(=S)[nH]1`, the inhibition in experiment [2] is 80.8% (active); in [9], 39.3% (inactive); in experiment [10], 47.9% (inactive); in experiment [11], 81.7% (active); in experiment [12] it was 81.8% (active); in experiment [13] it was 19.1% (inactive). Also, the inhibition in experiment [3] is 92% (active).

For the molecule `CCCc1cc(=S)n2c([nH]c3ccccc32)c1C#N`, the activation in experiment [1] was -0.45% (inactive).

In the case of `COc1ccc2cc1Oc1ccc(cc1)C[C@H]1c3cc(c(OC)cc3CCN1C)Oc1c(O)c(OC)cc3c1[C@H](C2)N(C)CC3`, the inhibition in experiment [2] is 16.9% (inactive); in experiment [3] it was 104% (active).

For `CCOc1[nH]n(-c2ccc(Cl)cc2)c(=O)c1C=Nc1ccc(O)cc1`, the inhibition was 6% (inactive) in experiment [2] and 14.8% (inactive) in experiment [14]. In addition, the activation (fluorescence interference) in experiment [15] is 5.36% (inactive).

Regarding `CCCCCC(=O)Nc1ccc(C(=O)N/N=C/c2ccc([N+](=O)[O-])cc2)cc1`, the activation in experiment [1] was 79% (active).

In the case of `Cc1ccc(Cc2cnc(NC(=O)/C(C#N)=C/c3ccc(-c4cccc([N+](=O)[O-])c4)o3)s2)cc1`, the activation in experiment [1] is 61.4% (active).

Consider `Clc1cccc(Cl)c1OCCOCCNCc1ccccc1`, for which the inhibition in experiment [2] was 86.6% (active); in experiment [16], 33% (active).

In the case of `C=C(C)C(=O)O[C@H]1C/C(C)=C\C(=O)/C=C(\C)[C@H](O)[C@@H]2OC(=O)C(=C)[C@@H]21`, the inhibition in [2] was 34.6% (inactive); in experiment [3], 103% (active); in experiment [17] it was 61.8% (active); in experiment [18] it was 108% (active).

For `N/C(=N\OC(=O)N1c2ccccc2Sc2ccccc21)c1ccc(Br)cc1`, the inhibition in experiment [2] was 6.45% (inactive). Besides, the thermal shift relative to vanadate control in [19] was -22.1% (inactive).

Turning to `CC(C)(C)c1ccc(Oc2ccc(N)cc2)cc1`, the inhibition is 11.6% (inactive) in [2]; 86.3% (active) in [4]; 99.3% in experiment [5]; 99.2% in experiment [6]; 60.1% in [7]; 83.1% in experiment [8].
